Sampled rows, rich in hits. Any-hit rate of the full collection: about 2.5%.
Cruzain inh Det: blocks cruzain activity in presence of Triton detergent; P25779; purified cruzain, Z-FR-AMC fluorescence, 0.01% Triton; Potency, µM, without a hit: max response, negative = inhibition, hits mostly inhibitors; 200,000 compounds, 0.43% hits;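 note: plate controls were neutral wells for no effect and buffer without enzyme for full effect; nearly all actives have a fitted effect of over 40% in size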
Target sequence (P25779 123-467 limits assumed): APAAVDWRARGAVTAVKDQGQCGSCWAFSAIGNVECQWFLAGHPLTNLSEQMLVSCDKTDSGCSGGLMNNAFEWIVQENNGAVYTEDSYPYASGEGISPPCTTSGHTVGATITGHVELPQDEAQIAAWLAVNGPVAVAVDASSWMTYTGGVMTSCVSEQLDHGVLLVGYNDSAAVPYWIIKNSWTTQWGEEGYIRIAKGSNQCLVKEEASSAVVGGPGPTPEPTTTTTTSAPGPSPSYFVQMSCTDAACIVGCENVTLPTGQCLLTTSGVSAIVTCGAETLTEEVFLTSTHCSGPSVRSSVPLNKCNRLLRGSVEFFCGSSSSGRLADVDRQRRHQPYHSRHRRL
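15 min RT preincubation of 1.5 nM cruzain with compound, then 2 uM Z-FR-AMC added; kinetic AMC fluorescence, 60 s delta. Triton X-100 0.01%, pH 5.5.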
Cruzain inh noDet: blocks cruzain activity in detergent-free assay. AID 1476. 200,000 compounds, 2.3% hits. purified cruzain, Z-FR-AMC fluorescence, no detergent. P25779. Potency, µM, for the others: max response, negative = inhibition, usual class: inhibitors;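 note: plate controls were enzyme without inhibitor for no effect and buffer without enzyme for full effect; nearly all actives have a fitted effect of over 40% in size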
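Detergent-free condition (0.00005% Triton X-100) in acetate buffer pH 5.5 with DTT. 1.5 nM enzyme and compound were pre-mixed 15 min, then 2 uM Z-FR-AMC substrate added; reaction progress from fluorescence change between first and third reads (60 s).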
Numbers without * were called inactive; ? = inconclusive. Calls come from the whole dose curve; as a rule, active = well fitted curve in the direction sought with a large enough effect; inconclusive = small, poorly fitted or top-dose-only effect, or another doubt; inactive = no such curve, though single readings can be large; an effect the other way counts as inactive or inconclusive. Potency is the fitted concentration of half-maximal effect.

SMILES	Cruzain inh Det	Cruzain inh noDet
CCOc1ccc(-c2n[nH]c(C)c2Oc2ccc(OC)cc2)c(O)c1	-5%	-8%
CC(=O)O[C@@]1(C(C)=O)CCC2C3CC(C)C4=CC(=O)CC[C@@]4(C)C3CC[C@]21C (some centres undefined)	-6%	?
Cc1ccc(/C=C2\SC(=S)N(CC(=O)Nc3ncc(Cc4ccccc4Cl)s3)C2=O)cc1	-10%	3.2µM*
CC(C)(C)c1cc(Br)c(O)c(CN(Cc2cc(C(C)(C)C)cc(Br)c2O)C2CCCCC2)c1	2%	-2%
CC(=O)[O-].CC(=O)[O-].O.O.O.[Pb+2]	3%	20%
CCN(CC)c1ccc(S(=O)(=O)Nc2cc(Cl)ccc2Cl)cc1NC(=S)NC(=O)C1CCCC1	-2%	32µM*
CN(C)S(=O)(=O)c1cccc(C(=O)C2=C3SC=C(c4ccccc4)N3CC2)c1	-4%	25µM*
O=C(N/N=C/c1cccc([N+](=O)[O-])c1)c1cc2ccccc2o1	-17%	?
Cn1cc(C(=O)NCc2cccs2)c(=O)c2cc(S(=O)(=O)N3CCCC3)ccc21	-2%	?
CC(C)c1ccc(Cn2ccc3c4c(N)nc(NC5CC5)nc4ccc32)cc1	-7%	-8%
O=C(CSc1nc2c(cnn2-c2ccc(F)cc2)c(=O)[nH]1)N1CCCCC1	-2%	-13%
O=C(Nc1nc2ccc(Cl)cc2s1)c1ccc(S(=O)(=O)N2CCCC2)cc1	-3%	-3%
O=C(Nc1ccc2oc(=O)ccc2c1)c1cc2ccccc2o1	-3%	-29%
CCOc1ccc(S(=O)(=O)c2cn(Cc3cc(C)ccc3C)c3ccc(OCC)cc3c2=O)cc1	-4%	16µM*
Cc1cc(C)c(C)c(S(=O)(=O)Nc2ccc(OCC(=O)O)cc2)c1C	0%	-4%
CCS(=O)(=O)c1ccc(C(=O)N2CCN(c3nc4c(OC)ccc(C)c4s3)CC2)cc1	-9%	?
COc1ccccc1NC(=O)c1ccc(NC(=O)COC(=O)CC(NC(=O)c2ccccc2Cl)c2ccccc2)cc1 (centres undefined)	-6%	20µM*
CCc1ccc(N2CC(c3nc4ccccc4n3Cc3ccccc3C)CC2=O)cc1 (centres undefined)	-6%	-5%
COc1ccc(OCC(=O)NC2CC(=O)N(c3cccc(OC)c3)C2)cc1 (centres undefined)	-3%	4%
Cc1ccc(CNC(=O)CSc2c(C(C)C)cnc3c2c(=O)n(C)c(=O)n3C)cc1	1%	-5%
CCN(CC)C(=O)c1sc(NC(=O)c2nc3ncccn3n2)c(C(=O)OC)c1C	1%	-2%
O=C(C[n+]1ccc2ccccc2c1)Nc1cc(C(F)(F)F)ccc1Cl	-2%	4%
Cc1c(C)c2cc(Cl)c(O)c(CN3CCCCC3)c2oc1=O	?	-100%
Cc1cccc(NC(=S)NC(=O)c2cc(-c3ccccc3)nc3ccccc23)c1	8%	20µM*
O=C(CCc1ccccc1)N/N=C/c1cc(Br)ccc1O	-5%	20µM*
SMILES	Cruzain inh Det	Cruzain inh noDet
NCCC[C@@H](CC(=O)N[C@@H]1CCCC[C@H]1C(=O)N[C@H](CC(=O)N[C@@H](CCC(=O)O)CC(=O)O)Cc1ccccc1)NC(=O)C[C@H](Cc1ccccc1)NC(=O)[C@@H]1CCCC[C@H]1N	2%	?
CCOc1ccccc1NC(=O)CSc1ccc2nc(-c3ccccc3)cn2n1	-2%	-6%
COCCN1C=C(C(=O)OC)C(c2cc(Br)c(OC)c(OC)c2)C(C(=O)OC)=C1	22µM*	?
O=C(CSc1nc2c(c(=O)[nH]1)CCCC2)Nc1ccc(Br)cc1	-1%	11%
CC(C)CN1CC[C@@]2(CCCN(C(=O)c3ccco3)C2)C1	-4%	-1%
CCOc1ccc(OCC)c(NC(=O)C(NS(=O)(=O)c2ccc(Br)s2)c2ccccc2)c1 (centres undefined)	-1%	10µM*
COc1cccc(-n2nnnc2SCC(=O)Nc2nc3c(s2)CCCC3)c1	-6%	25µM*
COc1ccc(-c2cn3c(n2)sc2cc(C(=O)NC4CCCCCC4)ccc23)cc1	-5%	-8%
N[C@@H]1C(O)OC(CO)C(O)C1O (some centres undefined)	0%	25%
CCOC(=O)c1c(C)n(-c2ccccc2)c2ccc(OC(=O)c3ccccc3)cc12	-2%	?
Cc1ccc2nc(-c3ccc(NC(=O)COC(=O)c4ccc(Br)o4)cc3)sc2c1	-1%	13µM*
CC(=O)Nc1sc(NC(=O)c2ccccc2)nc1-c1cccs1	0%	-5%
CC(=O)Nc1ccc(C2=NN(Cc3nnc(-c4ccccc4)o3)C(=O)SC2)cc1	-8%	?
CCOc1ccccc1NC(=O)COc1cccc2c(=O)n(CCOC)ccc12	-2%	1%
COc1ccc(C)cc1NC(=O)C(OC(=O)CNC(=O)c1cccc(F)c1)c1ccccc1 (centres undefined)	?	13µM*
CCc1ccc(Cn2nnc(C(=O)Nc3ccc(OC)cc3OC)c2N)cc1	2%	25µM*
COc1ccc(Nc2cc(C(=O)NCc3ccccc3OC)c3ccccc3n2)cc1	-10%	11%
CCOc1ccc(/C=C/c2nc(C#N)c(NCCCN(C)C)o2)cc1	-16%	?
COc1cc2c(cc1NC(=O)c1cccnc1)oc1ccccc12	-8%	?
CCc1ccc(NC(=O)Cn2nnc(C(=O)NCc3ccc(C)cc3)c2N)cc1	1%	20µM*
Cc1ccc2c(c1)cc1c(=O)n(CC(=O)NC(C)CCc3ccccc3)nc(C)n12 (centres undefined)	0%	-5%
O=C(N/N=C/c1c(O)n(CCC2=CCCCC2)c(=O)[nH]c1=O)c1ccccc1	3%	25µM*
CCOc1ccc(C(=O)c2c(N)c(-c3nc(-c4ccc(OCC)cc4)cs3)c3ccccn23)cc1	-2%	-19%
COc1ccccc1/C=C\C=N\n1c(-c2ccc(Cl)cc2Cl)n[nH]c1=S	-1%	32µM*
c1ccc(-c2ccc(CN3C[C@@H]4C(c5ccccc5)C5(c6cccnc6)CC4(C5)[C@H]3c3ccccc3)cc2)cc1 (some centres undefined)	0%	-1%
SMILES	Cruzain inh Det	Cruzain inh noDet
COc1ccc(NC(=O)CSc2ncccc2C(=O)OC(C)C)cc1OC	-2%	9%
COC(=O)c1sc(NC(=O)C2c3ccccc3Oc3ccccc32)c(C(=O)OC)c1C	-3%	10µM*
CC(/C=C1\SC(=O)N(CC(=O)Nc2cccc(O)c2)C1=O)=C\c1ccccc1	-4%	8%
N#C/C(=C\Nc1ccccn1)C(=O)C1CC1	-2%	9%
CCOc1ccc(NC(=O)CN2C(C(=O)OC)=C(c3ccccc3)c3cc(Cl)ccc3S2(=O)=O)cc1	-4%	-4%
O=C(Nc1ccccc1NC(=O)c1ccco1)c1ccco1	0%	6%
Cn1c(-n2cccc2)c(-c2c(-c3ccccc3)[nH]c3c2c(=O)[nH]c(=O)n3C)c(=O)[nH]c1=O	1%	21%
CCc1cccc(C)c1NC(=O)CN1C(=O)c2c(c3ccccc3n2C)C1c1ccc(OC)cc1 (centres undefined)	-6%	16%
Cc1ccccc1NC(=O)COC(=O)/C=C/c1cccc(C(F)(F)F)c1	0%	25µM*
Cc1ccccc1Nc1nc(-c2sc(NC(=O)c3ccc([N+](=O)[O-])cc3)nc2C)cs1	6%	10µM*
O=C(Nc1nnc(-c2ccccc2SCc2ccccc2)s1)Nc1ccccc1F	-1%	3.2µM*
COc1ccc(C(=O)Nc2ccc(-c3cc4ccccc4oc3=O)c(C)c2)cc1Br	-20%	25µM*

Compound activity (PubChem)
